Results filed as inconclusive are left out. Where a call stands in place of a potency, no number is given. The source made the active and inactive calls. Calls follow the shape of the dose curve; as a rule, active = well fitted cell-killing curve with a large enough effect; inconclusive = small, poorly fitted or top-dose-only effect, or effect the other way; inactive = no such curve, though single readings can be large or run the other way.
Potency is read from the fitted curve at half-maximal effect.

One test can be described thus: Quantitative High-Throughput drug screen in 47 multiple myeloma cell lines against the NCATS MIPE library collection: OCIMY1_PLB cell viability assay (AID 1918979). Also: nearly all actives have a fitted effect of over 35% in size. Conditions: OCI-MY1 myeloma viability, CellTiter-Glo ATP, 48 h; series mostly up to 45.8 µM. The method, boiled down: (§1)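 Myeloma cells (500/well) treated with MIPE 4.0 compounds for 48 h at 37 °C, 5% CO2. Viability read as ATP via CellTiter-Glo luminescence after 5 min at RT; DMSO-only wells = 100%, media-only = 0% viability.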
With `Cc1nnc(C(=O)NC(C)(C)c2nc(C(=O)NCc3ccc(F)cc3)c(O)c(=O)n2C)o1`, the Potency entry is “inactive”.

Regarding `CC[C@H](C)C(=O)O[C@H]1C[C@@H](C)C=C2C=C[C@H](C)[C@H](CC[C@@H]3C[C@@H](O)CC(=O)O3)[C@H]21`, the Potency result was “inactive”. Take `O=C(O)c1cn(C2CC2)c2cc(N3CCNCC3)c(F)cc2c1=O`: the Potency result is “inactive”. Take `Cc1ccnc2c1NC(=O)c1cccnc1N2C1CC1`: the Potency result was “inactive”. As for `CCOc1cc(N)c(Cl)cc1C(=O)NCC1CN(Cc2ccc(F)cc2)CCO1` (configuration not stated), the Potency result is “inactive”.

As for `Nc1nc(N)c2nc(CNc3ccc(C(=O)NC(CCC(=O)O)C(=O)O)cc3)cnc2n1` (configuration not stated), the Potency result is “inactive”.

With `CCCCc1oc2ccc(NS(C)(=O)=O)cc2c1C(=O)c1ccc(OCCCN(CCCC)CCCC)cc1`, the Potency was 20.9 µM (active).

As to `CS(=O)(=O)c1ccc([C@@H](O)[C@@H](CO)NC(=O)C(Cl)Cl)cc1`, the Potency result was “inactive”. Take `Nc1ccc(S(=O)(=O)Nc2ccccn2)cc1`: the Potency result is “inactive”. Take `CCCN[C@H]1CCc2nc(N)sc2C1`: the Potency entry is “inactive”.

On to `Cc1nnc(NS(=O)(=O)c2ccc(N)cc2)s1`, for which the Potency result is “inactive”. As to `COc1ccc(C(=O)CC(=O)c2ccc(C(C)(C)C)cc2)cc1`, the Potency entry is “inactive”.

Regarding `OC(Cn1cncn1)(Cn1cncn1)c1ccc(F)cc1F`, the Potency entry is “inactive”.

A short description of a further test: Quantitative High-Throughput drug screen in 47 multiple myeloma cell lines against the NCATS MIPE library collection: MM1S_ATCC cell viability assay (AID 1918980). Also: nearly all actives have a fitted effect of over 45% in size. The conditions noted are these: MM1S myeloma viability, CellTiter-Glo ATP luminescence, 48 h; series mostly up to 45.8 µM. Put shortly: as §1
(Cellular ATP, detected with luciferase, serves as a proxy for viable cell number.)
Regarding `Cc1nnc(C(=O)NC(C)(C)c2nc(C(=O)NCc3ccc(F)cc3)c(O)c(=O)n2C)o1`, the Potency result is “inactive”. With `CC[C@H](C)C(=O)O[C@H]1C[C@@H](C)C=C2C=C[C@H](C)[C@H](CC[C@@H]3C[C@@H](O)CC(=O)O3)[C@H]21`, the Potency was 16.6 µM (active). Still for that read-out and setting: to `CC(C)(Sc1cc(C(C)(C)C)c(O)c(C(C)(C)C)c1)Sc1cc(C(C)(C)C)c(O)c(C(C)(C)C)c1` belongs 4.18 µM (active); to `COc1cc2ncnc(Nc3cccc(Cl)c3)c2cc1OC`, 0.0743 µM (active); to `CCCCOc1ccc(CC(=O)NO)cc1`, 2.64 µM (active). Same read-out and setting: as for `Cc1ccnc2c1NC(=O)c1cccnc1N2C1CC1`, the figure is 4.69 µM (active); as for `COc1cnc(NS(=O)(=O)c2ccc(N)cc2)nc1`, 29.6 µM (active). As to `CC(=O)[C@H]1CC[C@H]2[C@@H]3CCC4=CC(=O)CC[C@]4(C)[C@H]3CC[C@]12C`, the Potency is 3.72 µM (active). For the compound `C[C@@H](CN1CC(=O)NC(=O)C1)N1CC(=O)NC(=O)C1`, the Potency is 3.32 µM (active). With `Nc1nc(N)c2nc(CNc3ccc(C(=O)NC(CCC(=O)O)C(=O)O)cc3)cnc2n1` (configuration not stated), the Potency was 0.0132 µM (active). On the same count and under the same terms, to `CCCCc1oc2ccc(NS(C)(=O)=O)cc2c1C(=O)c1ccc(OCCCN(CCCC)CCCC)cc1` belongs 20.9 µM (active). On the same count and under the same terms, to `CS(=O)(=O)c1ccc([C@@H](O)[C@@H](CO)NC(=O)C(Cl)Cl)cc1` belongs 7.43 µM (active).

With `C[C@@H]1CN(c2c(F)c(N)c3c(=O)c(C(=O)O)cn(C4CC4)c3c2F)C[C@H](C)N1`, the Potency entry was “inactive”. On to `O=C(O)C1CCCN(CCC=C(c2ccccc2)c2ccccc2)C1` (configuration not stated), for which the Potency is 9.35 µM (active). Turning to `S=P(N1CC1)(N1CC1)N1CC1`, the Potency is 18.7 µM (active).

For the compound `CC(C)OC(=O)OCOP(=O)(CO[C@H](C)Cn1cnc2c(N)ncnc21)OCOC(=O)OC(C)C`, the Potency was 23.5 µM (active). Same read-out and setting: as for `NC(=O)c1cccnc1`, the entry is “inactive”; as for `CC1(C)[C@H](C(=O)O)N2C(=O)C[C@H]2S1(=O)=O`, 26.4 µM (active); as for `CCCN[C@H]1CCc2nc(N)sc2C1`, 0.833 µM (active). For `O=S(=O)(O)CCS`, the Potency entry was “inactive”. Consider `CN1CCN(c2c(F)cc3c(=O)c(C(=O)O)cn4c3c2OCN4C)CC1`, for which the Potency entry is “inactive”. In the case of `Cc1nnc(NS(=O)(=O)c2ccc(N)cc2)s1`, the Potency was 2.64 µM (active).

Turning to `COc1ccc(C(=O)CC(=O)c2ccc(C(C)(C)C)cc2)cc1`, the Potency was 1.05 µM (active).

The nature of a further test: Quantitative High-Throughput drug screen in 47 multiple myeloma cell lines against the NCATS MIPE library collection: MM1R_ATCC cell viability assay (AID 1918981). Also: nearly all actives have a fitted effect of over 35% in size. Conditions: MM1R multiple myeloma cells, CellTiter-Glo viability, 48 h; series mostly up to 45.8 µM. Put shortly: as §1
As for `CN1CCN(c2c(F)cc3c(=O)c(C(=O)O)cn(CCF)c3c2F)CC1`, the Potency result is “inactive”. For `Cc1nnc(C(=O)NC(C)(C)c2nc(C(=O)NCc3ccc(F)cc3)c(O)c(=O)n2C)o1`, the Potency entry is “inactive”. Regarding `CC[C@H](C)C(=O)O[C@H]1C[C@@H](C)C=C2C=C[C@H](C)[C@H](CC[C@@H]3C[C@@H](O)CC(=O)O3)[C@H]21`, the Potency was 16.6 µM (active).

In the case of `CC(C)(Sc1cc(C(C)(C)C)c(O)c(C(C)(C)C)c1)Sc1cc(C(C)(C)C)c(O)c(C(C)(C)C)c1`, the Potency result is “inactive”.

Regarding `COc1cc2ncnc(Nc3cccc(Cl)c3)c2cc1OC`, the Potency is 20.9 µM (active).

On to `CCCCOc1ccc(CC(=O)NO)cc1`, for which the Potency was 8.33 µM (active). As for `Cc1ccnc2c1NC(=O)c1cccnc1N2C1CC1`, the Potency entry is “inactive”. The same measure, in the same setting: as for `CCOC(=O)c1ccc(OC(=O)CCCCCN=C(N)N)cc1`, the entry is “inactive”; as for `NC(=O)c1cccc(N)c1`, “inactive”; as for `CCn1cc(C(=O)O)c(=O)c2cc(F)c(N3CCN(C)CC3)cc21`, “inactive”. On the same count and under the same terms, to `COc1cnc(NS(=O)(=O)c2ccc(N)cc2)nc1` belongs “inactive”; to `CCCCc1oc2ccc(NS(C)(=O)=O)cc2c1C(=O)c1ccc(OCCCN(CCCC)CCCC)cc1`, 14.8 µM (active). Consider `O=C(O)C1CCCN(CCC=C(c2ccccc2)c2ccccc2)C1` (configuration not stated), for which the Potency entry is “inactive”. In the case of `S=P(N1CC1)(N1CC1)N1CC1`, the Potency was 18.7 µM (active).

For `NC(=O)c1cccnc1`, the Potency result is “inactive”. As for `CC1(C)[C@H](C(=O)O)N2C(=O)C[C@H]2S1(=O)=O`, the Potency result is “inactive”.

In the case of `O=S(=O)(O)CCS`, the Potency entry is “inactive”. On the same count and under the same terms, as for `CCCOc1ccc(C(=O)OCCN(CC)CC)cc1N`, the entry is “inactive”; as for `CN1CCN(c2c(F)cc3c(=O)c(C(=O)O)cn4c3c2OCN4C)CC1`, “inactive”. Same read-out and setting: as for `Cc1nnc(NS(=O)(=O)c2ccc(N)cc2)s1`, the figure is 18.7 µM (active); as for `COc1ccc(C(=O)CC(=O)c2ccc(C(C)(C)C)cc2)cc1`, 2.35 µM (active).
